Test [1] can be described thus: OV-KATE Cancer Cell Toxicity qHTS against the NCATS CANVASS Library (AID 1347345). Note: % is set by controls: 0 for no effect and ±100 for the full control effect. In short, it runs like this:
(§1)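 Bortezomib titration and single-dose wells served as plate controls. Test compounds, 11 points, acted on 1000 cells/well for 72 h at 37 degrees C; CellTiter-Glo luminescence quantified remaining viable cells.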
For orientation: qHTS replaces the single test concentration by a dilution series.

Test [2] can be described thus: OV-SAHO Cancer Cell Toxicity qHTS against the NCATS CANVASS Library (AID 1347348). For activity change, negative = cytotoxicity: series mostly up to about 38 µM; % is set by controls: 0 for no effect and ±100 for the full control effect. Note: nearly all actives have a fitted effect of over 55% in size. Note: potency is the fitted concentration of half-maximal effect. In short, it runs like this: as §1
Test [3] is described as follows: Panc-1005 Cancer Cell Toxicity qHTS against the NCATS CANVASS Library (AID 1347349). For activity change, negative = cytotoxicity: series mostly up to about 38 µM; % is set by controls: 0 for no effect and ±100 for the full control effect. Note: nearly all actives have a fitted effect of over 60% in size. Note: potency is the fitted concentration of half-maximal effect. In short, it runs like this:
as §1

Test [4] is described as follows: SW1088 Cancer Cell Toxicity qHTS against the NCATS CANVASS Library (AID 1347350). For activity change, negative = cytotoxicity: series mostly up to about 38 µM; % is set by controls: 0 for no effect and ±100 for the full control effect. Note: nearly all actives have a fitted effect of over 75% in size. Note: potency is the fitted concentration of half-maximal effect. In short, it runs like this:
as §1

The nature of test [5]: U-118MG Cancer Cell Toxicity qHTS against the NCATS CANVASS Library (AID 1347351). Note: potency is the fitted concentration of half-maximal effect. In short, it runs like this:
as §1

Test [6] is described as follows: COV-362 Cancer Cell Toxicity qHTS against the NCATS CANVASS Library (AID 1347352). Note: potency is the fitted concentration of half-maximal effect. In short, it runs like this:
(§2)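 First, 1000 cells go into each well and rest for 4 hours. Next, an 11-point dilution range is pinned in. Plates then incubate 72 hours before CellTiter-Glo addition and luminescence reading.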

A short description of test [7]: A2780 Cisplatin Sensitive Ovarian Cancer Cell Toxicity qHTS against the NCATS CANVASS Library (AID 1347353). Note: nearly all actives have a fitted effect of over 60% in size. Note: potency is the fitted concentration of half-maximal effect. In short, it runs like this:
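Cells are plated at 750 per well and rest for 4 hours. Compounds are added across eleven concentrations, and incubated 72 hours before ATP is quantified by luminescence.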

Test [8] is described as follows: UWB1.289-WTBRCA1 Cancer Cell Toxicity qHTS against the NCATS CANVASS Library (AID 1347354). In short, it runs like this:
as §2

The nature of test [9]: HEK293 24hr Apoptosis Induction qHTS against the NCATS CANVASS Library (AID 1347359). Note: 0% is about no effect. In short, it runs like this:
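HEK293 cells (500/well, DMEM + 10% FBS) were exposed to compounds in an 11-point series for 24 hours at 37 degrees C, then caspase-3/7 activity was read by Caspase-Glo DEVD luciferase luminescence after 15 min.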

Test [10] can be described thus: SDT Cancer Cell Toxicity qHTS against the NCATS CANVASS Library (AID 1347365). Note: nearly all actives have a fitted effect of over 60% in size. Note: potency is the fitted concentration of half-maximal effect. In short, it runs like this:
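Cytotoxicity is measured from cellular ATP: compounds in an 11-point concentration series are pinned onto SDT cells, incubated 72 hr at 37C, then CellTiterGlo is added and luminescence read.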

Test [11] is described as follows: qHTS for ATAD5 Agonist screened against the NCATS CANVASS Library (AID 1347367). For activation: 0% is about no effect.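 Note: luciferase reporter driven by ATAD5 which rises upon DNA damage.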 Note: potency is the fitted concentration of half-maximal effect. In short, it runs like this: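 Step one plated reporter cells and let them acclimate 5hr. Step two pinned compounds with MMS as positive and 0.46% DMSO as negative control. After 16hr incubation, fluorescence viability then luminescence were read.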
The nature of test [12]: G06 Cancer Cell Toxicity qHTS against the NCATS CANVASS Library (AID 1347368). Note: nearly all actives have a fitted effect of over 60% in size. Note: potency is the fitted concentration of half-maximal effect. In short, it runs like this: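 Cells were plated at 500 per well, then compounds were added over an 11-point range. After 72 hr at 37C, CellTiterGlo was added and luminescence measured as ATP content.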
Test [13] can be described thus: DH5-alpha competent E. coli microbial cell viability qHTS against the NCATS CANVASS Library (AID 1347377). For viability signal change, negative = cytotoxic: 0% is about no effect. Particulars: outcome: dose series up to 46.1 µM unless noted. In short, it runs like this: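 Bacteria were dispensed at 0.2 OD, then compounds were pin-transferred. Plates were incubated overnight at 37C, after which BacTiter-Glo was added and luminescence measured 20 min later.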

Test [14] is described as follows: qHTS for H2AX Agonists against the NCATS CANVASS Library (AID 1347378).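 Note: phospho-H2AX S139 level in CHO-K1 lysates by TR-FRET emission ratio; 0% is about no effect.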 In short, it runs like this:
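Following overnight seeding, CHO-K1 cells are incubated with a concentration series of compound for 3 hr at 37C (final DMSO 0.76%). Cells are then lysed, detection antibodies added, and emission ratio 665/620 nm recorded after 24 hr at room temperature.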

The nature of test [15]: Inflammasome Signaling qHTS Counterscreen: IL-1-beta AlphaLISA counterscreen against the NCATS CANVASS Library (AID 1347381).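 Note: cell-free check with purified IL-1β in medium and no THP-1 cells; series mostly up to about 57 µM; 0% is about no effect.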 In short, it runs like this:
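Purified IL-1-beta (4 pg/well) + compound, 11-pt conc. series; acceptor beads 6 ug/mL + biotin-Ab 0.6 nM final, 1 h RT; SA-donor 24 ug/ml final, 30 min dark RT; read ex 680/em 615.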

A short description of test [16]: qHTS assay for small molecule disruptors of mitochondrial membrane potential screened against the NCATS CANVASS Library (AID 1347389). Note: nearly all actives have a fitted effect of over 60% in size. Note: potency is the fitted concentration of half-maximal effect. In short, it runs like this: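 Mitochondrial depolarization in HepG2 cells is scored as a falling aggregate-to-monomer fluorescence ratio after 1 hr compound exposure and 30 min staining with Mito-MPS dye at 37C, each compound tested as an 11-point titration.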

Test [17] is described as follows: qHTS for inhibitors of ER calcium dysfunction: SERCaMP assay screened against the NCATS CANVASS Library (AID 1347393).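 Note: series mostly up to about 77 µM; % is set by controls: 0 for no effect and ±100 for the full control effect; lower secreted reporter signal means inhibitor of ER calcium depletion; nearly all actives have a fitted effect of over 40% in size.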 In short, it runs like this:
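qHTS in SH-SY5Y reporter cells: 16 h compound pretreatment, 4 h thapsigargin, then secreted Gaussia luciferase measured by luminescence.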

Test [18] can be described thus: Vero-766 cells viability qHTS against the NCATS CANVASS Library: Counterscreen for Zika virus inhibition assay (AID 1347394). Note: nearly all actives have a fitted effect of over 60% in size. Note: potency is the fitted concentration of half-maximal effect. In short, it runs like this: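 This cytotoxicity counterscreen uses African green monkey Vero 766 cells in the absence of Zika virus. Compounds are incubated with cells for 72 h, and ATP-based luminescence reports viability.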
Test [19] can be described thus: Redox Reaction Profiling qHTS: Assay Interference Panel against the NCATS CANVASS Library (AID 1347401).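 Note: 100% = activation by 2 µM chloranil control.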 In short, it runs like this:
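Quantitative HTS over an 11-point series was run in HEPES pH 7.3 with 50 mM NaCl, 200 uM DTT and 5 uM resazurin. Initial and 15-min resorufin fluorescence readings were taken.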

Test [20] is described as follows: KB-3-1 Cancer Cell Toxicity qHTS against the NCATS CANVASS Library (AID 1347366). Note: nearly all actives have a fitted effect of over 75% in size. Note: potency is the fitted concentration of half-maximal effect. In short, it runs like this:
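Seed KB-3-1 cells at 500/well in DMEM with 10% FBS, add compounds, incubate 72 hr at 37C and 5% CO2, then add CellTiter-Glo and read luminescence after 10 minutes.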

We go through seven molecules from PubChem BioAssay (NCATS).

Unmarked numbers belong to inactive results. Records with an inconclusive call do not appear. The source made the active and inactive calls. Calls come from the whole dose curve; as a rule, active = well fitted curve in the direction sought with a large enough effect; inconclusive = small, poorly fitted or top-dose-only effect, or another doubt; inactive = no such curve, though single readings can be large; an effect the other way counts as inactive or inconclusive.

Regarding `CC[C@@H]1C[C@@]2(CC)OC(=O)[C@@]3(CC)[C@H](CC)[C@@H]1[C@@H]23`, the Potency result in [1], in test [2], in [3], in [4], in test [5] and in test [6] was “inactive” throughout. The Potency entry in [7], in test [8], in test [9], in [10], in [11] and in test [12] was “inactive” throughout. Moreover, the Potency result in [14], in test [16], in [17], in test [18] and in test [19] was “inactive” each time. Also, the molecule was called inactive in [13] and in test [15].
In the case of `Cc1cc(C)c(O)c(C(=O)CC2CC(=O)NC(=O)C2)c1`, the Potency entry in [4], in test [11], in test [16] and in [19] was “inactive” in each case. Besides, the Potency in [7] was 4.69 µM (active); in [10], 1.32 µM (active); in [12] it was 2.64 µM (active). The call in test [13] and in test [15] was inactive.
Take `C/C1=C/[C@@H](C)[C@H](O)[C@@H](O)/C=C/CC/C=C/C(=O)O[C@@H]1[C@H](C)C(=O)/C=C/CC1CC(=O)NC(=O)C1`: the Potency result in [4], in test [8], in test [9], in [20], in test [14] and in [16] was “inactive” in each case. Further, the Potency entry in [17] and in test [18] was “inactive” each time. In addition, the Potency in test [7] was 13.2 µM (active); in test [10] it was 18.7 µM (active). In addition, the outcome in test [13] and in test [15] was inactive.
With `Cc1cc(O)cc2c1C(=O)c1c(O)cc(O)cc1C2=O`, the Potency result in test [1], in test [2], in test [3], in test [4], in test [5] and in [6] was “inactive” in each case. For the same molecule, the Potency entry in test [7], in [8], in test [9], in test [10], in test [11] and in [12] was “inactive” in each case. The Potency entry in test [14], in test [16], in test [17], in [18] and in test [19] was “inactive” in each case. The call in test [13] was inactive.
Consider `COc1ccc([C@@H]2CC(=O)c3c(cc(O)c(C/C=C(\C)CCC=C(C)C)c3O)O2)cc1`, for which the activity change, negative = cytotoxicity in [2] was -12.7% [at 7.64 µM]; in test [3] it was -16.1% [at 7.64 µM]; in [6], 1.08% [at 7.64 µM]; in test [8], -3.16% [at 7.64 µM]; in test [10] it was 0.771% [at 9.19 µM]. The figures for the outcome in [5] and in test [12] were “inactive [at 7.64 µM]” and “inactive [at 9.19 µM]”, respectively. Further, the activation was 2.74% [at 9.19 µM] in test [9], -1.01% [at 9.19 µM] in test [11] and 3.21% [at 15.3 µM] in test [14]. Besides, the viability signal change, negative = cytotoxic in test [13] was 8.04% [at 9.19 µM]. Also, in test [15], the activity change, negative = inhibition was -7.89% [at 11.5 µM]. Moreover, in test [16], the Potency was 3.84 µM (active). Besides, the activity change, negative = cytotoxic in test [18] was -18.7% [at 9.19 µM]. In test [19], the activation (redox signal) was -16.9% [at 11.4 µM].
In the case of `CCC(=O)CCCCC[C@@H]1NC(=O)[C@H]2CCCCN2C(=O)[C@H](C(C)C)NC(=O)[C@H](Cc2cn(OC)c3ccccc23)NC1=O`, the Potency in test [2] was 14.9 µM (active); in [3], 4.21 µM (active); in [4], 13.3 µM (active); in [5], 3.75 µM (active); in [6] it was 18.8 µM (active); in [7], 5.26 µM (active). The Potency in test [10] is 7.43 µM (active); in [20], 7.43 µM (active); in test [11], 3.31 µM (active); in test [12], 4.69 µM (active); in test [18], 5.88 µM (active). The Potency result in test [16], in test [17] and in test [19] was “inactive” throughout.
`C/C(=C\[C@H](C)C(=O)/C=C/CC1CC(=O)NC(=O)C1)[C@@H]1OC(=O)/C=C/CC/C=C/C[C@@H](O)[C@@H]1C`: the Potency in test [2] was 2.11 µM (active); in test [4], 16.8 µM (active); in test [6] it was 2.36 µM (active); in test [7], 1.18 µM (active); in [10] it was 0.662 µM (active); in test [20] it was 11.8 µM (active). For the same molecule, the Potency in test [12] was 1.05 µM (active). The Potency entry in test [9], in test [17] and in test [18] was “inactive” in each case. Moreover, the molecule was called inactive in test [13].
